The source of these data is PubChem BioAssay (NCI).

The structures appear in SMILES notation. The panel holds about 83,000 compounds, 20% with a hit somewhere; the sample as a whole holds those more often.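 Compound tested at a single concentration for 48 hours in 96-well plates; a percent growth value below 10 was scored as active.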 Unmarked numbers belong to inactive results. Calls of active or inactive are those of the source.

Common to all, as to test: NCI-60 one-dose screen, 48 h (100 = growth as untreated, 0 = no growth, -100 = all killed)
Details in all cases: 10 µM unless noted

In test [1] the test system is NCI-H226 lung.
Test [2] concerns NCI-H322M lung.
Test [3] deals with HOP-62 NSCLC.
The subject of test [4] is NCI-H460 lung.
For test [5], the system named is HOP-92 NSCLC.
Test [6] concerns NCI-H522 lung.
The subject of test [7] is A549/ATCC NSCLC.
Test [8] deals with 786-0 renal.
Test [9] relates to COLO 205 colon.
Test [10] relates to DU-145 prostate.
The subject of test [11] is K-562 leukemia.
Test [12] has as its system MALME-3M melanoma.
For test [13], the system named is MDA-MB-231 breast.
The subject of test [14] is RXF 393 renal.
For test [15], the system named is SF-268 CNS.
The subject of test [16] is SF-295 CNS.
For test [17], the system named is SF-539 CNS.
The test system of test [18] is UACC-257 melanoma.
The test system of test [19] is M14 melanoma.
The test system of test [20] is HCT-15 colon.

Turning to `[Cl][Ru].c1ccc(-c2cccc(-c3ccccn3)n2)nc1.c1ccc(-c2ccnc3c2ccc2c(-c4ccccc4)ccnc23)cc1`, the growth in test [1] was 80.1%; in [2], 76.6%; in test [3], 78.7%; in [4] it was 54.8%; in test [5] it was -12.5% (active); in test [6], 13.3%. Moreover, the growth in [7] was 60.5%; in [8] it was 89.3%; in test [9] it was -60% (active); in [10], 32.6%; in [11], 32.4%; in [12], 2.72% (active). Besides, the growth in test [13] is 32.3%; in [14], 48.4%; in test [15], 28.5%; in [16], 95.7%; in [17] it was 15.3%; in test [18], 26.9%. For the same molecule, the values for the growth in [19] and in test [20] were 71.1% and 90.4%, respectively.
On to `COc1cccc(-c2nn(-c3ccccc3)cc2-c2ccnc(N3CCN(C(=O)c4ccccc4)CC3)c2)c1`, for which the growth in test [1] was 109%; in test [2], 105%; in test [3] it was 113%; in [4], 81.8%; in test [5], 71.2%; in [6], 77.1%. Moreover, the growth was 71.7% in test [7]; 102% in test [8]; 97.7% in test [9]; 91.5% in [10]; 31.4% in [11]; 89.7% in test [12]. The growth in test [13] is 64%; in test [14], 95.7%; in test [15], 94.2%; in test [16], 89.1%; in test [17] it was 87.1%; in test [18], 101%. For the same molecule, the growth in [19] is 81.2%; in [20] it was 39.8%.
Take `CN(C)CCCNc1c2ccc(Cl)cc2nc2c1oc1ccccc12`: the growth is 1.58% (active) in [1]; -9.39% (active) in [2]; 46.9% in test [3]; -3.28% (active) in test [4]; -1.97% (active) in [5]; 2.37% (active) in test [6]. Moreover, the growth in test [7] was -40.4% (active); in test [8], 2.06% (active); in [9], 1.47% (active); in [10] it was 4% (active); in test [11], 3.28% (active); in test [12], 14.6%. The growth in test [13] is -17.5% (active); in test [14], -68.1% (active); in [15] it was 23%; in test [16], -25.1% (active); in test [17], -68.7% (active); in [18], 32%. The results for the growth in [19] and in test [20] were 15.5% and -20.6% (active), respectively.
With `CCOC(=O)c1c(Nc2ccccc2)nn2c(N)c(C#N)c(-c3ccc(Cl)cc3)nc12`, the growth in [1] was 42.1%; in test [2], 77.4%; in test [3] it was 53.9%; in [4] it was 12.1%; in [5] it was 43.2%; in test [6], 72.3%. Further, the growth in [7] was 46%; in test [8], 38.7%; in test [9], 69.4%; in test [10], 62%; in test [11], 69.1%; in test [12], 85%. The growth is 69.9% in [13]; 64.6% in test [14]; 61.1% in test [15]; 26.8% in test [16]; 64.3% in test [17]; 95.8% in test [18]. In addition, the growth is 81.2% in [19] and 76% in test [20].
As to `CCC/C=C/C=C/C(=O)N[C@@H](Cc1cc(F)cc(F)c1)C(=O)N[C@@H]1C(=O)N2CCC[C@H]2C(=O)N2CCCC[C@H]2C(=O)N[C@@H](C)C(=O)N2C[C@H](C)C[C@H]2C(=O)O[C@H]1C`, the growth in test [1] is 19.9%; in [2], 36.5%; in [3], 31.6%; in test [4], 11.9%; in test [5] it was 23%; in test [6], 17.9%. In addition, the growth is 31.8% in test [7]; 37.8% in [8]; -54.1% (active) in [9]; 22.6% in test [10]; 17.6% in test [11]; 30.8% in test [12]. Besides, the growth is 28.7% in [13]; 46.3% in [14]; 31.3% in test [15]; 10.3% in test [16]; 38.3% in test [17]; 17% in test [18]. Further, the growth in [19] is 16.5%; in [20], 16.2%.
As to `Cc1cc(C(NC(=O)CCCCCNc2cccc3c2C(=O)N(C2CCC(=O)NC2=O)C3=O)c2cccnc2)c(O)c2ncccc12` (stereo not given), the growth in test [1] is 14.2%; in test [2] it was 3.62% (active); in [3] it was 10.2%; in test [4], 13.6%; in test [5] it was -3.51% (active); in test [6], 23.4%. Moreover, the growth in [7] is 28%; in test [8] it was 9.13% (active); in test [9] it was 2.37% (active); in test [10] it was 34.8%; in test [11], 17.8%; in test [12], -14.3% (active). The growth in test [13] is -11.5% (active); in test [14], 17.2%; in test [15], 23.6%; in [16] it was 6.66% (active); in test [17], 21.5%; in test [18] it was 26.2%. The growth was -5.27% (active) in [19] and 19% in [20].
Take `Cn1cc(-c2cc(N)n3nc(-c4cn(C)c5ccc(Br)cc45)cc3n2)c2cc(Br)ccc21`: the growth was 109% in test [1]; 86.2% in test [2]; 94.8% in test [3]; 69% in test [4]; 76.9% in test [5]; 102% in [6]. Moreover, the growth in [7] is 91%; in [8], 94%; in test [9], 118%; in test [10], 60.5%; in [11], 5.07% (active); in [12], 102%. Also, the growth in [13] is 63.3%; in test [14], 147%; in test [15], 82.5%; in test [16], 105%; in [17], 85.2%; in test [18], 109%. Further, the growth in [19] was 65.5%; in test [20], 41.7%.
